PubChem BioAssay AID588475 (Sanford-Burnham Center for Chemical Genomics, 2011)
Screen size: about 350,000 compounds; about 2,100 (0.6%) were called active.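 How the source made its calls: active means inhibition of the ligand-induced calcium signal above about 50% at the single tested concentration (limit read from the data); inactive means the rest.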 Many of the other results were omitted from the sample, so actives are more common in it than they were.

Test: antagonists of CRF-BP/CRF-R2 complex, primary screen, cell-based, HEK293, calcium dye fluorescence, uHTS (AID 588475)
Settings: CRF-induced calcium fluorescence, at 11.8 µM, active compounds read high

Structure (SMILES)	inhibition
CN(C)CCN(C(=O)C1=COCCO1)c1nc2ccc(Cl)cc2s1	-9.68% (inactive)
COc1ccc2[nH]c(=O)c(CN(Cc3cccnc3)S(=O)(=O)c3ccccc3F)cc2c1	-7.64% (inactive)
N#Cc1ccc(-c2ccc(Cl)cc2)nc1Oc1ccc(F)cc1	-14% (inactive)
Cc1cc([N+](=O)[O-])ccc1NC1CCCC1	72% (active)
O=C(Nc1ccc(S(=O)(=O)Nc2ccccn2)cc1)c1ccccc1	-0.79% (inactive)
CC1=C(C(=O)N(C)C)C(c2ccccc2OC(F)F)NC(=O)N1 (centres undefined)	-0.09% (inactive)
Cc1cccc(CSc2nnc(C)c(=O)n2N)c1	18.4% (inactive)
COc1ccc(Cl)cc1NC(=O)CN(C)C(=O)c1cc2ccccc2cc1OC	9.16% (inactive)
O=C(NCc1ccncc1)c1cccc(NS(=O)(=O)c2ccc(F)c(F)c2)c1	-1.96% (inactive)
O=C(NCCS(=O)(=O)c1ccc(Br)cc1)c1ccccc1Cl	71.2% (active)
Cn1nc(N)c2ncc(C(Cl)(Cl)Cl)nc21	73.4% (active)
Cn1nnc2cc(C(=O)NCCC3=CCCCC3)ccc21	69% (active)
CSc1nnc(-c2ccc(C(F)(F)F)cn2)o1	4.97% (inactive)
Cc1nc2ccc(NC(=O)c3cccc(S(=O)(=O)N4CCOCC4)c3)cc2s1	116% (active)
Cc1cccc(N2CCN(C(=O)c3cnn4c(C(F)F)cc(-c5ccccc5)nc34)CC2)c1C	-11.8% (inactive)
Cc1[nH]n(-c2cccc(Cl)c2)c(=O)c1-c1ccc(Cl)cc1	50.6% (active)
COc1ccccc1N(C)S(=O)(=O)c1ccc(Cl)c(C(=O)N2CCC(C(N)=O)CC2)c1	17.1% (inactive)
COc1ccc(C)cc1NC(=O)Nc1ccccc1SC	23.5% (inactive)
Cc1nn(C)c(Oc2ccccc2)c1CCNS(=O)(=O)c1ccc(F)cc1	-3.36% (inactive)
COc1cccc(OC)c1C(=O)N1CCN(Cc2cccnc2)CC1	56.1% (active)
O=[N+]([O-])c1ccc(C(S(=O)(=O)Cc2ccccc2)S(=O)(=O)Cc2ccccc2)cc1	5.72% (inactive)
CCOc1ccc(NC(=O)COc2ccc(C(=O)N3CCC(C(N)=O)CC3)cc2OC)cc1	-31.7% (inactive)
CCNC(=O)NNC(=O)C1CC(c2cccs2)=NO1 (centres undefined)	0.63% (inactive)

Structure (SMILES)	inhibition
O=C(OC1CCCCC1=O)c1cccc(S(=O)(=O)NCc2ccccc2)c1 (centres undefined)	12.8% (inactive)
CC(C)[C@H](NC(=O)N1CCn2c1nc1ccccc12)C(=O)NCCc1ccccc1	2.7% (inactive)
CCN(C(=O)CSc1ncnc2c1cnn2-c1ccccc1)C1CCS(=O)(=O)C1 (centres undefined)	4.09% (inactive)
CN(C(=O)CCNC(=O)Cn1ccc2ccccc2c1=O)c1ccc(Br)cc1	1.39% (inactive)
CCOP(=O)(OCC)C(Nc1cccc(C)c1)c1ccc(F)cc1 (centres undefined)	-6.82% (inactive)
O=C(NCCC1=CCCCC1)c1ccc(-n2cncn2)cc1	-5.9% (inactive)
COc1ccc(CCNC2=C(Cl)C(=O)N(Cc3ccccc3)C2=O)cc1OC	54% (active)
O=C1CC2(CCCC2)C(=O)N1CN1CCN(S(=O)(=O)c2ccc(F)cc2F)CC1	6.17% (inactive)
Cc1cc([N+](=O)[O-])c(NC2CCCCC2)c([N+](=O)[O-])c1	-26.8% (inactive)
COc1cccc(OC)c1C(=O)N1CCN(Cc2ccccc2F)CC1	24.1% (inactive)
COC(=O)c1ccc(CN2C(=O)NC(c3ccccc3)(c3ccccc3)C2=O)o1	0.1% (inactive)
Cc1c(NC(=O)c2coc(=O)c(Br)c2)c(=O)n(-c2ccccc2)n1C	-18.5% (inactive)
Cn1c(-c2ccc(C(=O)c3ccccc3)s2)nc2ccccc21	6.07% (inactive)
CC(C)(C)c1ccc(/C=C2\SC(=O)N=C2N)cc1	9.93% (inactive)
[O-][N+]12CCCCC1CCCC2CO (centres undefined)	8.6% (inactive)
COc1ccc(-c2ccc(CCC(=O)O)n2NC(=O)c2ccc(C(C)(C)C)cc2)cc1	7.59% (inactive)
O=C(Nc1c2c(nn1-c1ccccc1)CS(=O)(=O)C2)C1CCCC1	7.96% (inactive)
CC(C)c1ccc2c(c1)c(SC(C)(C)C)c(CC(C)(C)C(=O)O)n2Cc1ccc(Cl)cc1	54.3% (active)
CCc1nn(CC(=O)N2CCN(c3cc(C)ccc3C)CC2)c(=O)c2cc3occc3n12	3.13% (inactive)
O=C(CSc1nnnn1-c1ccc(O)cc1)c1ccc(F)cc1	4.96% (inactive)
COc1ccccc1C(=O)Nc1ccccc1C(=O)Nc1ccccc1	6.12% (inactive)
CCn1cc(/C=C2/SC(=S)NC2=O)c(C)n1	13.4% (inactive)
O=C1c2cccc3c([N+](=O)[O-])ccc(c23)C(=O)N1CC1CCCO1 (centres undefined)	87.2% (active)

Structure (SMILES)	inhibition
O=C(O)c1ccc(/C=N/NC(=S)NCc2ccccc2)cc1	3.62% (inactive)
O=C(N[C@H]1C/C=C\C(c2cccc(F)c2)N(Cc2ccccc2)C(=O)C1)OCC1c2ccccc2-c2ccccc21 (some centres undefined)	98.1% (active)
CN1CCOC1c1ccc(C2OCCN2C)cc1 (centres undefined)	4.93% (inactive)
Cc1ccc(NC(=O)c2oc3ccccc3c2C)c([N+](=O)[O-])c1	-13.1% (inactive)
CCC(C)N(C(=O)CSc1ncnc2c1cnn2-c1ccccc1)C1CCS(=O)(=O)C1 (centres undefined)	-8.13% (inactive)
CC(C)=N/N=C1/NC(=O)C(Cc2ccccc2)S1 (centres undefined)	2.42% (inactive)
COc1ccc(NC(=O)CSc2nnnn2-c2cccc(OC)c2)cc1	8.16% (inactive)
COc1ccc(C)cc1NC(=O)CSc1ccc(Cl)cc1	5.69% (inactive)
CCOc1cc(C2C(C(=O)OC)=CN(C3CCCC3)C=C2C(=O)OC)cc(Br)c1O	50.2% (active)
CCOC(=O)/C(C#N)=C\c1c(C)cc(C)c(COC(C)=O)c1C	3.93% (inactive)
O=C(O)CSCC(=O)Nc1ccc(C(F)(F)F)cc1	-14.8% (inactive)
CC(C)[C@H](NC(=O)N1CCn2c1nc1ccccc12)C(=O)NCc1ccc2c(c1)OCO2	-3.94% (inactive)
CS(=O)(=O)C1=NN2C(=N)/C(=C\c3ccc(OCCOc4ccccc4)cc3)C(=O)N=C2S1	26.8% (inactive)
O=C(NC(=S)Nc1ccccc1N1CCCCC1)c1ccc(F)cc1	-90.3% (inactive)
O=C(Nc1cccc(F)c1)c1coc(=O)c(Br)c1	102% (active)
COc1ccc(NC(=O)C2=C(C)NC(=O)NC2c2ccccc2[N+](=O)[O-])cc1 (centres undefined)	-10% (inactive)
COC(=O)c1ccc(Cc2ccccc2)o1	53% (active)
S=C(NCc1cccs1)Nc1ccc(Cl)cc1	8.34% (inactive)
O=C1N=C(N2CCc3ccccc3C2)S/C1=C\c1ccc(O)cc1	16.8% (inactive)
NC(=O)C1(N2CCCCC2)CCN(C2CC(=O)N(Cc3ccc(N4CCCC4=O)cc3)C2=O)CC1 (centres undefined)	-8.44% (inactive)
O=C(NCC(=O)N(CC1CCCO1)C(C(=O)NC1CCCCC1)c1ccccc1)c1ccco1 (centres undefined)	2.38% (inactive)
CN1CN(C)c2ccc([N+](=O)[O-])c3cccc1c23	4.39% (inactive)
O=C(CSCC(=O)Nc1cccc([N+](=O)[O-])c1)Nc1ccccc1	54% (active)
